Screening data (PubChem)
SIRT5 block = inhibitors of human sirtuin-5 desuccinylase; 1.1% of 330,000 active; AID 652115; Q9NXA8; inhibition, % at 15 µM; Purified SirT5, succinyl-peptide AMC, trypsin-coupled fluorescence; in the data active = inhibition above about 15%
PvdQ inh = P. aeruginosa PvdQ acylase inhibition; purified PvdQ acylase, fluorescence plate reader; inhibition, % at 10 µM; 0.063% of 340,000 active; in the data active = inhibition above about 30%, passing the limit was not always enough;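 also: 0% = vehicle neutral wells and 100% = reference inhibitor wells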
dFosB act-1 = activators of mouse delta FosB homodimer; purified delta FosB, TAMRA-CDK5 oligo fluorescence polarization; percent of positive-control signal above neutral wells; activation, % at 25 µM; 0.99% of 340,000 active; AID 493131;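 active = mean activation above about 17%, with every replicate also reaching it, limit read from the data, passing the limit was not always enough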
Target sequence (P13346 whole entry, looked up): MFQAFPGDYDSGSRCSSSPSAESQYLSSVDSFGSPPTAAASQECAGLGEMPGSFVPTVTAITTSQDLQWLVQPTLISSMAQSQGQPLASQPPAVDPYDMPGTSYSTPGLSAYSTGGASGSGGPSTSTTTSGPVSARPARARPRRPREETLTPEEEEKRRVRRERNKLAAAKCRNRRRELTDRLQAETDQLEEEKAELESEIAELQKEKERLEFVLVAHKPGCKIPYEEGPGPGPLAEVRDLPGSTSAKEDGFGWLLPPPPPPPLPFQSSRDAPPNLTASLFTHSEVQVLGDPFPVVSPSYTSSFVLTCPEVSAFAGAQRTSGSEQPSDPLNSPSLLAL
PglD DTNB = PglD (C. jejuni) enzyme inhibition; AID 602405; 0.098% of 360,000 active; purified PglD enzyme, DTNB colorimetric CoA detection; inhibition, % at 12.5 µM; in the data active = inhibition above about 16%, passing the limit was not always enough
FGF22 binding = FGF22 (human) thermal shift binding. Q9HCT0. recombinant FGF22 thermal shift, SYPRO orange fluorescence; percent of sucrose octasulfate shift, DMSO zero. activity (Tm shift, normalised), % at 9.99 µM. 1.5% of 340,000 active;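 active = mean Tm shift, scaled 0 neutral to 100 positive control, at about 1.3% or above, every replicate too, limit read from the data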
Target sequence (Q9HCT0 whole entry, looked up): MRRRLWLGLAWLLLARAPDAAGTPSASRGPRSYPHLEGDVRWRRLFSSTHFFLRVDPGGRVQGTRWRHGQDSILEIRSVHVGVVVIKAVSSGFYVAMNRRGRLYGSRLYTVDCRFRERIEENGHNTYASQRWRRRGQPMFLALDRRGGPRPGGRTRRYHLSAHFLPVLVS
CDK5 p35 inh = CDK5/p35 (human) kinase inhibition. Q00535+Q15078. Recombinant CDK5/p35, ADP-Glo luminescence, 60 min. inhibition, % at 10 µM. 0.01% of 330,000 active. AID 488839;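 active = highest replicate inhibition of at least 50% and at least 75% of replicates reaching 50%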;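 also: plate controls were DMSO neutral control for no effect and GW8510 at 10 µM for full effect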
dFosB act-2 = delta FosB (mouse) homodimer activation; 2,400 tested, under 10 active; activation, % at 24.9 µM; AID 588690; shares compounds with dFosB act-1; purified delta FosB, TAMRA-CDK5 oligo fluorescence polarization; normalised: neutral wells 0, positive control 100;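 active = highest replicate activation at or above 34% and every replicate reaching that threshold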;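 also: higher polarization means more probe DNA bound by delta FosB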
Active calls of the source: *; x = no result shown. Rows were chosen to be rich in hits. Some 2.8% of all compounds tested hit in one or more screens of this group.

SMILES	SIRT5 block	PvdQ inh	dFosB act-1	PglD DTNB	FGF22 binding	CDK5 p35 inh	dFosB act-2
O=C(CSc1nnc(-c2n[nH]c3ccccc23)n1-c1ccccc1)Nc1cccc(Cl)c1	x	-13	25*	x	x	-3	8
O=C(CSc1nc2[nH]ncc2c(=O)[nH]1)Nc1ccc(OC(F)(F)F)cc1	-4	-5	19*	x	14*	0	-2
CCOC(=O)c1cccc(NC(=O)CCS(=O)(=O)c2cccs2)c1	x	-6	0	-5	x	0	x
Cn1c(SCC(=O)Nc2ccc(F)cc2)nc2c([nH]c3ccccc32)c1=O	2	-7	21*	-1	0	1	-1
Cc1ccc(CNC(=O)c2nnn(CC(=O)Nc3cc(C)cc(C)c3)c2N)cc1	-1	-12	88*	-7	0	-5	-7
CCCC#Cc1ccc2c(c1)O[C@@H](CN(C)S(=O)(=O)c1cccc(F)c1)[C@@H](C)CN([C@@H](C)CO)S2(=O)=O	-2	x	x	4	0	x	x
Cn1c(N)c(C(=O)COC(=O)/C=C/c2ccc(Cl)cc2Cl)c(=O)n(C)c1=O	x	x	x	-8	44*	x	x
COc1ccc2nc(NC(=O)c3cccc(-c4cc5ccccc5oc4=O)c3)sc2c1	x	-1	44*	x	x	-2	0
COc1ccc(C(=O)Nc2ccccc2C(=O)NC(Cc2ccc(O)cc2)C(=O)NNC(=O)c2ccccc2Cl)cc1 (configuration not stated)	x	5	42*	7	x	0	5
CCCNC(=O)N1[C@H](CNC(C)=O)[C@H](c2ccc(C3=CCCC3)cc2)[C@@H]1CO	x	x	x	1	x	x	x
C/C=C/c1ccccc1[C@@H]1[C@@H](CO)N(C(C)=O)[C@H]1C#N	-3	x	x	x	1	x	x
COc1ccc2[nH]c3nc(SCc4nnc(-c5ccccc5)o4)nnc3c2c1	x	-17	19*	x	x	-2	2
CCOC(=O)/C(C#N)=C/c1ccc(OC)c(OC)c1	x	-11	-9	2	x	-3	x
C#CCOCCOCCOCCNc1nc(N2CCN(C(=O)[C@H](CCCN=C(N)N)n3cc(C(N)[C@H](C)CC)nn3)CC2)nc(N2CCN(C(=O)[C@H](CCCN=C(N)N)n3cc(C(N)[C@@H](C)CC)nn3)CC2)n1 (some centres not stated)	x	-14	22*	2	x	2	-5
O=C(CN1C(=O)S/C(=C\c2ccccn2)C1=O)Nc1ccccc1	-1	-1	61*	3	0	-1	5
Cc1ccc(Nc2nc(N)c3ccccc3n2)cc1C	0	-8	42*	-1	x	5	1
COC(=O)c1cccc(NC(=O)NC(=O)c2ccc(Cl)cc2)c1	0	-16	41*	5	0	1	3
CCC(=O)N1[C@H](CO)[C@@H](c2ccccc2)C12CN(CC1CCOCC1)C2	-2	x	x	x	0	x	x
COCC(=O)Nc1ccc2c(c1)OC[C@@H](C)N(Cc1ccccc1)C[C@H](C)[C@@H](OC)CN(C)C2=O	3	x	x	3	0	x	x
CCOc1ccc(N2CC(O)=C(c3nc4ccccc4c(=O)[nH]3)C2=N)cc1	x	-5	0	x	1	-1	x
C/C=C/c1ccc2c(c1)O[C@@H](CN(C)Cc1ccccc1)[C@@H](C)CN([C@H](C)CO)S2(=O)=O	3	x	x	-2	0	x	x
CN(C)CCN(C(=O)c1ccc(C(=O)c2ccccc2)cc1)c1nc2cc3c(cc2s1)OCCO3	-4	-16	24*	-9	0	-2	-8
COc1ccc(N2C(=O)C(CC(=O)Nc3ccc(Cl)cc3)N(NC(=O)c3cccc(F)c3)C2=S)cc1 (configuration not stated)	-2	-7	25*	0	0	1	-6
COc1cccc(-c2cnc3c(c2)C(=O)N([C@H](C)CO)C[C@H](C)[C@@H](CN(C)C(=O)CN(C)C)O3)c1	-2	x	x	4	0	x	x
CCCCn1c(SCC(=O)c2ccc(OC)c(OC)c2)nc2cc(S(N)(=O)=O)ccc21	x	-14	23*	x	x	-1	0
SMILES	SIRT5 block	PvdQ inh	dFosB act-1	PglD DTNB	FGF22 binding	CDK5 p35 inh	dFosB act-2
O=C(O)c1ccc(NS(=O)(=O)c2ccc(Cl)c(C(=O)Nc3ccccc3)c2)cc1	0	-3	5	-2	0	-2	x
C[C@H](CO)N1C[C@H](C)[C@H](CN(C)Cc2ccc(-c3ccccc3)cc2)Oc2ccc(NC(=O)Nc3ccc(C(F)(F)F)cc3)cc2CC1=O	3	x	x	-3	0	x	x
O=C(CN1C(=O)c2ccccc2C1=O)Nc1ccccc1	-1	-9	24*	6	0	-4	-1
Cc1nc2sc3c(NCc4ccco4)ncnc3c2c2c1COC(C)(C)C2	x	-12	-46	9	x	1	x
O=C(Nc1ccccc1)N[C@@H]1CC[C@H](CCn2cc(C3(O)CCCC3)nn2)O[C@H]1CO	1	x	x	1	0	x	x
COc1ccc(NC(=O)Nc2ccc3c(c2)C(=O)N([C@@H](C)CO)C[C@H](C)[C@@H](CN(C)S(=O)(=O)c2cn(C)cn2)OCCCC[C@@H](C)O3)cc1	x	x	x	-2	-1	x	x
C[C@@H]1CCCCO[C@@H](CN(C)C(=O)C2CCCCC2)[C@@H](C)CN([C@H](C)CO)C(=O)c2cc(NC(=O)CCCN(C)C)ccc2O1	x	x	x	-4	0	x	x
CCn1c(=O)cc(OCC(=O)Nc2ccc3c(c2)OCCO3)c2ccccc21	x	-17	-2	-1	x	0	x
CC(=O)N(C)C[C@@H]1[C@H](c2ccc(-c3cccc(C#N)c3)cc2)[C@H](CO)N1C(C)=O	-3	x	x	x	x	x	x
Cc1ccc2nc3c(c(N)c2c1)CCN3C	-13	-8	18*	-2	0	1	0
CN(C)C(=O)C[C@@H]1CC[C@H]2[C@@H](COC[C@H](O)CN2C(=O)C2CC2)O1	1	x	x	4	0	x	x
CCOC(=O)c1c(CSC(=N)N)n(-c2ccc(C)cc2)c2cc(Br)c(OC(C)=O)cc12	x	-46	37*	-1	x	0	2
N#CCCn1cc(/C=N/NC(N)=S)c(-c2ccc(-c3ccccc3)cc2)n1	-1	7	27*	x	0	1	4
C[C@@H]1CN([C@H](C)CO)C(=O)c2cc(-c3ccncc3)cnc2O[C@@H]1CN(C)C(=O)C1CCCCC1	-4	x	x	x	0	x	x
O=C(C[C@H]1C=C[C@@H](NC(=O)Nc2ccc(F)cc2)[C@H](CO)O1)NCc1ccccn1	-1	x	x	2	0	x	x
CCCN(CC(=O)Nc1ccc(F)c(F)c1F)C(=O)CCc1nc2ccccc2c(=O)[nH]1	-3	-13	40*	2	0	0	0
O=c1[nH]c(SCc2nc3c(cnn3-c3ccccc3)c(=O)[nH]2)nc2ccccc12	x	-15	44*	-4	x	1	4
N#C/C(=C\c1c(N2CCN(Cc3ccccc3)CC2)nc2ccccn2c1=O)S(=O)(=O)c1ccccc1	0	-5	32*	x	0	x	3
Cc1ccc(C(=O)Nc2nc(C)c(C(=O)Nc3ccc4c(c3)CCC4)s2)cc1	-5	-9	21*	5	0	0	-2
